This is a sample that favours compounds with a hit; in the whole collection about 4.1% have one here.
FMDV antiviral: foot and mouth disease virus antiviral activity. FMDV antiviral cell-based qHTS. Potency, µM (highest dose often 57.9 µM), for the others: at the highest dose activity change, negative = inhibition, most hits filed as inhibitors. hit rate 1.2% among 410,000. AID 1159524; calls by dose curve; tested in HEK293T cells; also: read-out not given here; nearly all actives have a fitted effect of over 45% in size
AmpC no deterg: blocks E. coli AmpC beta-lactamase in detergent-free assay; hit rate 0.52% among 330,000; Potency, µM (series often up to 57.1 µM), for inactives: at the highest dose activity change, negative = inhibition, usual class: inhibitors; P00811; AID 485341; AmpC nitrocefin hydrolysis, absorbance 480 nm, 0.0001% Triton;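 also: plate controls were no compound for no effect and no enzyme for full effect; nearly all actives have a fitted effect of over 20% in size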
Target sequence (P00811 whole entry, looked up): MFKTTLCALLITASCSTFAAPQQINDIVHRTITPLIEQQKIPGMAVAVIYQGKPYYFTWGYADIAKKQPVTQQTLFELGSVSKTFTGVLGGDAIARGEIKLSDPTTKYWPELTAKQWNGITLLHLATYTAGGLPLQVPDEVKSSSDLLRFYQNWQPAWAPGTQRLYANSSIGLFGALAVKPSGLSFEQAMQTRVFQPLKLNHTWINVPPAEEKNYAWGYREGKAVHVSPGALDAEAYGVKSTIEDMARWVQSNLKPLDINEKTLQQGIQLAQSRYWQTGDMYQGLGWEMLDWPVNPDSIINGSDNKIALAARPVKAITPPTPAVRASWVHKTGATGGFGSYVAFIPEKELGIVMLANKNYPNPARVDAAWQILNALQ
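AmpC (5.3 nM in the dispensed reagent) in 20 mM phosphate pH 7.0 with 0.01% (detergent screen) or 0.0001% Triton X-100 was preincubated with compounds for 15 min at room temperature. Nitrocefin was then added from an 800 uM solution, and hydrolysis was followed at 480 nm.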
AmpC detergent: inhibitors of E. coli AmpC beta-lactamase with detergent; P00811; Potency, µM (highest dose often 114 µM), for the others: at the top dose activity change, negative = inhibition, most hits filed as inhibitors; hit rate 0.041% among 370,000; AID 485294; AmpC hydrolysis of nitrocefin, absorbance 480 nm, 0.01% Triton;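 also: 0% = no-compound wells and -100% = no-enzyme wells; nearly all actives have a fitted effect of over 25% in size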
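20 mM phosphate pH 7.0 + 0.01% (detergent screen) or 0.0001% Triton X-100; 5.3 nM AmpC reagent; cpd preinc 15 min RT; nitrocefin (800 uM stock) to start; A480 q20 s × 4 min; Activity was normalised to no-enzyme and no-compound control wells.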
Sm TGR inh: inhibitors of Schistosoma mansoni thioredoxin glutathione reductase. Q962Y6. purified TGR, DTNB reduction, TNB absorbance 405 nm. Potency, µM (highest dose often 114 µM), inactives show at the top dose activity change, negative = inhibition, usual class: inhibitors. hit rate 3% among 360,000; also: nearly all actives have a fitted effect of over 60% in size
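TGR 20 nM + NADPH 100 uM (dispensed conc.), cpd preinc 15 min RT; start with NADPH (500 uM addition) then DTNB (15 mM addition). Kinetic TNB absorbance, 405 nm filter. Four-parameter Hill fit across titration.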
AMA1-RON2 inh: AMA1-RON2 (P. falciparum) interaction inhibition | Potency, µM (top dose mostly 58.2 µM), for the others: at the highest dose activity change, negative = inhibition, most hits filed as inhibitors | AlphaScreen AMA1-biotinylated RON2 peptide binding | hit rate 0.2% among 360,000;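 also: 0% = vehicle wells and -100% = peptide control; nearly all actives have a fitted effect of over 45% in size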
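AMA1 (3D7) with his tag at 25 nM final met compounds first, then biotinylated RON2 peptide at 25 nM; detection used donor plus acceptor beads, 10 µg/mL apiece, read by AlphaScreen after 30 min at room temperature.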
Starred values were filed as active, the others as inactive; ? = inconclusive; . = no result given; [ ] = dose if it differs, or a comment. Unless noted, calls follow the shape of the dose curve; as a rule, active = well fitted curve in the direction sought with a large enough effect; inconclusive = small, poorly fitted or top-dose-only effect, or another doubt; inactive = no such curve, though single readings can be large; an effect the other way counts as inactive or inconclusive. Unless noted, % is scaled to controls: 0 for no effect and ±100 for the full control effect; potency is read from the fitted curve at half-maximal effect.

SMILES	FMDV antiviral	AmpC no deterg	AmpC detergent	Sm TGR inh	AMA1-RON2 inh
COc1ccccc1NC(=O)C1=C(C)Nc2ncnn2C1c1ccccn1 (stereo not drawn)	9%	.	15%	5%	.
Cc1ccc(/C=C2/SC(=S)N(C3CCCCC3)C2=O)o1	15%	-23%	2%	45µM*	-25%
COC(=O)COC(=O)c1ccc(Oc2nc(OC)nc(N(C)C)n2)cc1	-19%	31%	-1%	2.2µM*	10%
Cc1c(/C(O)=C2/C(=O)C(=O)N(Cc3cccnc3)C2c2ccccn2)cnn1-c1ccccc1 (stereo not drawn)	4µM*	-14%	2%	.	30%
Cc1cccc2cc3c(N)c(C(=O)Nc4ccc(N5CCOCC5)cc4)sc3nc12	.	-9%	2%	9%	-3%
CCc1ccc(-n2c(=O)c3cccnc3n2CC(=O)Nc2cc(F)ccc2F)cc1	-5%	.	4%	0%	.
c1ccc(-c2nc(-c3ccco3)cs2)nc1	10%	-33%	?	22µM*	62%
Cc1ccc(NC(=O)Cn2cnc3c2c(=O)n(C)c(=O)n3C)cc1C	-14%	.	3%	8%	.
CCSc1nc2n(n1)C(c1ccc(CC)cc1)C(C(=O)Nc1ccccc1OC)=C(C)N2 (stereo not drawn)	-13%	.	9%	0%	.
COCc1ccc(C(=O)N2CCCC(C(=O)c3ccc(Cl)cc3C)C2)o1 (stereo not drawn)	-24%	133%	-11%	32µM*	1%
CCN1CCCc2cc(CN(CCN3CCOCC3)C(=O)Nc3ccc(C)c(C)c3)ccc21	-26%	141%	?	0%	11µM*
O=C(O)c1ccc2c(c1)C(=O)N([C@@H](C(=O)O)C(c1ccccc1)c1ccccc1)C2=O	.	-16%	7%	10%	.
O=C(N/N=C\c1ccoc1)c1ccco1	25%	-9%	7%	1%	42%
COc1cc(CNc2nc(C)c(-c3ccn(CC4CCCN(C)C4)n3)s2)ccc1F (stereo not drawn)	0%	.	.	.	.
Cc1ccc(CCNC(=O)Cn2cccc2)cc1	1%	-21%	-14%	50µM*	-9%
Nc1ccc(-c2nc3cc(N)ccc3s2)cc1	-11%	0%	9%	1%	-4%
O=S(=O)(CC(CN1CCCC1)N1CCCC1)c1ccc2ccccc2c1 (stereo not drawn)	0%	64%	?	16µM*	-15%
Cc1ccc(CS(=O)(=O)c2ncc(Cl)c(C(=O)Nc3nnc(C(C)C)s3)n2)cc1	11µM*	-32%	?	18µM*	60%
COc1cccc(C(=O)Nc2ccccc2-c2nnc(-c3ccc(C(C)(C)C)cc3)o2)c1	7%	.	-2%	0%	.
O=C(Nc1ccc(Oc2ccccc2)nc1)C1CCCCN1Cc1cccc(O)c1 (stereo not drawn)	-7%	-23%	1%	5%	4%
Cc1nc2c(o1)C(=O)c1ccccc1C2=Nc1ccccc1	18µM*	.	.	.	-29%
COc1ccc(NC(=O)CCl)cn1	.	-15%	2%	14µM*	.
CCOC(=O)C1CCCN(C2CC(=O)N(c3ccccc3)C2=O)C1 (stereo not drawn)	-3%	-2%	-7%	?	-3%
COC(=O)c1cnc(N2CCN(c3ccccc3F)CC2)c2ccccc12	-13%	.	24%	6%	.
CN(CCO)C(=O)c1cn(C2CCN(Cc3cccc4ccccc34)CC2)nn1	-14%	.	.	.	.
SMILES	FMDV antiviral	AmpC no deterg	AmpC detergent	Sm TGR inh	AMA1-RON2 inh
COc1ccc2oc(C(=O)N3CCN(c4ncccn4)CC3)c(C)c2c1	-6%	52%	?	-9%	-6%
O=C(CCCc1ccccc1)Nc1cccc(C(=O)O)c1	14µM*	-26%	0%	.	9%
CCCCC1=CC2=CC(=O)C(C)(OC(=O)CCc3ccccc3)C(=O)C2=CO1 (stereo not drawn)	-16%	?	0%	45µM*	-8%
COCCn1c(C)cc(O)c(C(c2ccccc2)N2CCN(c3ccc(F)cc3)CC2)c1=O (stereo not drawn)	-5%	.	8%	3.2µM*	.
COc1cc(OC)c(OC)cc1/C=N/Nc1ccc(Cl)nn1	-1%	-9%	2%	8%	1%
CC1CN(C(=O)c2cc3c(=O)n4ccccc4nc3n2C)CC(C)O1 (stereo not drawn)	4%	-2%	2%	-11%	11µM*
COc1cc(/C=N/NC(=O)C(Cc2c[nH]c3ccccc23)NC(=O)OCc2ccccc2)cc([N+](=O)[O-])c1O (stereo not drawn)	9%	10µM*	-6%	-12%	1%
CCCNC(=O)COC(=O)c1ccc(OCC(=O)Nc2ccccc2OC)c(OC)c1	-5%	-9%	-6%	-8%	-7%
COc1ccccc1N1CCN(/N=C/c2cccc(Cl)c2)CC1	37%	-6%	-5%	-1%	14µM*
O=C(c1cc(-c2ccco2)nc2ccccc12)N1CCCC(C(F)(F)F)C1 (stereo not drawn)	-22%	-7%	?	35µM*	-9%
CC(C)c1ccc(Nc2c([N+](=O)[O-])c(=O)n(C)c3ccccc23)cc1	-6%	-43%	0%	7%	-19%
CN(CCc1ccccn1)C(=O)c1nn2c(C(F)(F)F)cc(-c3ccco3)nc2c1Cl	?	63%	-9%	45µM*	-1%
CCC1CN(CCC(=O)NC2CCOC(C)(C)C2)Cc2cc(OC)ccc2O1 (stereo not drawn)	-9%	.	.	.	.
COC(=O)c1ccccc1NC(=O)COC(=O)c1ccccc1N=Nc1ccc(N(C)C)cc1	3%	-35%	-16%	-19%	?
Cc1ccc(Cl)c2c1N[C@@H](c1ccc(C(=O)O)cc1)[C@H]1CC=C[C@@H]21	-20%	.	-10%	-21%	.
CCc1c(C)sc2c1CCN(C(=O)Nc1ccc(F)c(Cl)c1)C2c1ccc(F)cc1 (stereo not drawn)	40µM*	.	18%	-2%	.
CC(c1ccncn1)N(C)Cc1nc(-c2ccc(C(F)(F)F)cc2)no1 (stereo not drawn)	-25%	105%	9%	8%	3%
Clc1ccccc1-c1nc(N2CCNCC2)c2ccccc2n1	12%	.	.	.	.
CCN1CCN(Cc2ccc(NC(=O)c3cc(NC(=O)c4ccno4)cc(OC)c3)cc2C(F)(F)F)CC1	-13%	70%	-3%	8%	-6%
CC1=C2C(=COC(C)C2C)C(=O)C(C(=O)O)=C1O (stereo not drawn)	-14%	.	.	.	.
CC(C)c1onc(C(=O)Nc2cccc(O)c2)c1[N+](=O)[O-]	11%	-16%	-5%	?	22%
COc1ccc(-c2cc(OC(=O)c3ccc(Cl)cc3)c3c(C)oc(C)c3c(=O)c2)cc1	?	.	-2%	40µM*	.
Cc1ccc(-n2nc(C)c3nc(CCC(=O)Nc4cccc(F)c4)c(=O)n(C)c32)cc1	4%	.	19%	6%	.
CSC(N)=NCCCC(N)C(=O)O (stereo not drawn)	8%	.	.	.	.
COc1ccccc1NC(=O)CSc1ccc(-c2ccco2)nn1	-2%	-35%	7%	20µM*	-5%
